Outcome and AC50 data for twelve compounds are collected here from PubChem BioAssay (EPA / NIEHS).

Inconclusive results are not listed. Activity calls are given as the source filed them. Rule for the calls, unless noted: active = hit-call score of the fitted dose curve at least 0.9, where 1 is the maximum; inactive = score below 0.9.

A short description of assay [1]: BSK_LPS_PGE2: BioMAP Diversity Plus: LPS Assay for Prostaglandin E2 (PGE2) Biomarker Activity (AID 2283082).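 For AC50: secreted prostaglandin E2 measured by ELISA in LPS-stimulated co-culture.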 To be noted: primary human HUVEC with PBMC; actives raise or lower the signal. The gist of the method:
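PGE2 release measured by ELISA in an LPS-activated co-culture of human umbilical vein endothelial cells and peripheral blood mononuclear cells, read at 24 h post-dosing. DMSO served as baseline for bidirectional curve fitting.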

Read-out in assay [2]: Tissue Factor, F3 (gene 2152)
In words: BSK_LPS_TissueFactor: BioMAP Diversity Plus: LPS Assay for Tissue Factor Biomarker Activity (AID 2283084). To be noted: primary human HUVEC with PBMC; actives raise or lower the signal. In short, it runs like this:
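Human umbilical vein endothelial cells co-cultured with peripheral blood mononuclear cells were dosed and stimulated with LPS. Cell-surface CD142 was quantified by ELISA at 24 h. Activity was fitted bidirectionally against DMSO baseline.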

Read-out in assay [3]: Vascular cell adhesion molecule 1 (VCAM1), VCAM1 (gene 7412)
In words: BSK_LPS_VCAM1: BioMAP Diversity Plus: LPS Assay for Vascular cell adhesion molecule 1 (VCAM1) Biomarker Activity (AID 2283086). Particulars: primary human HUVEC with PBMC; actives raise or lower the signal. The gist of the method:
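VCAM-1 quantified by ELISA in an LPS-activated co-culture of human endothelial cells and peripheral blood mononuclear cells, read 24 h post-treatment. Fitted in both directions versus DMSO; parallel SRB staining flags overt cytotoxicity.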

Read-out in a further assay: CD38, CD38 (gene 952)
In words: BSK_SAg_CD38: BioMAP Diversity Plus: SAg Assay for CD38 Biomarker Activity (AID 2283087). Particulars: primary human HUVEC with PBMC; actives raise or lower the signal. In short, it runs like this: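 CD38 quantified by ELISA (fluorescence) in a superantigen-activated endothelial cell–PBMC co-culture at 24 h post-dose. Activity fitted in both directions relative to DMSO; parallel SRB and Alamar Blue cytotoxicity read-outs.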

Read-out in a further assay: CD40, CD40 (gene 958)
In words: BSK_SAg_CD40: BioMAP Diversity Plus: SAg Assay for CD40 Biomarker Activity (AID 2283088). To be noted: primary human HUVEC with PBMC; actives raise or lower the signal. In short, it runs like this:
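Human umbilical vein endothelial cells co-cultured with PBMC; CD40 levels measured by ELISA with fluorescence read-out 24 h after chemical dosing. Gain or loss of signal fitted bidirectionally against DMSO baseline.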

Read-out in another assay: CD69, CD69 (gene 969)
The assay can be described thus: BSK_SAg_CD69: BioMAP Diversity Plus: SAg Assay for CD69 Biomarker Activity (AID 2283089).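 For AC50: cell surface CD69 protein quantified by ELISA with fluorescence detection.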 To be noted: primary human HUVEC with PBMC; actives raise or lower the signal. The gist of the method: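 Endothelial/PBMC co-culture; chemical added; 24 h incubation; CD69 ELISA with fluorescence detection; bidirectional fit vs DMSO.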

Read-out in assay [4]: Monocyte Chemoattractant Protein-1 (MCP1), CCL2 (gene 6347)
In words: BSK_SAg_MCP1: BioMAP Diversity Plus: SAg Assay for Monocyte Chemoattractant Protein-1 (MCP1) Biomarker Activity (AID 2283090). Particulars: primary human HUVEC with PBMC; actives raise or lower the signal. In short, it runs like this: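 Values derive from bidirectional fitting of ELISA-measured MCP1 against DMSO controls. Readings were taken 24 h after dosing human vascular endothelial cells co-cultured with peripheral blood mononuclear cells under superantigen stimulation.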

Read-out in assay [5]: E-selectin (Homo sapiens) (UniProt P16581)
The assay can be described thus: BSK_SAg_Eselectin: BioMAP Diversity Plus: SAg Assay for Eselectin Biomarker Activity (AID 2283091). Particulars: primary human HUVEC with PBMC; actives raise or lower the signal. In short, it runs like this: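 HUVEC co-cultured with PBMC, compound dosed then read at 24 h; E-selectin measured by ELISA. Activity fitted bidirectionally against DMSO as negative control and baseline.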

Read-out in assay [6]: Monokine induced gamma interferon (MIG), CXCL9 (gene 4283)
In words: BSK_SAg_MIG: BioMAP Diversity Plus: SAg Assay for Monokine induced gamma interferon (MIG) Biomarker Activity (AID 2283092). Particulars: primary human HUVEC with PBMC; actives raise or lower the signal. In short, it runs like this:
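Measures CXCL9 protein by ELISA in a human vascular primary-cell co-culture (umbilical vein endothelium with PBMC) 24 h after chemical addition. Activity is scored up or down from the DMSO control.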

Assay [7] in a line: BSK_SAg_PBMCCytotoxicity: PBMC Cytotoxicity Assessment in the BioMAP Diversity Plus: SAg Assay (AID 2283093).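 For AC50: PBMC superantigen activated with SEB plus TSST-1 one hour after compound addition.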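 Note: PBMC viability measured as Alamar Blue reduction fluorescence at 546/580 nm; fitted both ways against DMSO so a hit may be loss or gain of signal.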 To be noted: primary human HUVEC with PBMC. In short, it runs like this: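 Alamar Blue reduction (6 h, ex/em 546/580 nm) read after 90 h culture of PBMC pre-dosed 1 h then stimulated with SEB plus TSST-1, 20 ng/mL each. Gain or loss of signal fitted relative to DMSO.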

Read-out in assay [8]: Interleukin-8 (IL8), CXCL8 (gene 3576)
In words: BSK_SAg_IL8: BioMAP Diversity Plus: SAg Assay for Interleukin-8 (IL8) Biomarker Activity (AID 2283094). To be noted: primary human HUVEC with PBMC; actives raise or lower the signal. The gist of the method: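 ELISA readout of IL-8 from a superantigen-activated endothelial/PBMC primary human co-culture, taken 24 h post-dosing and fitted in both directions against DMSO; parallel SRB total-protein staining flags overt cytotoxicity.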

The nature of assay [9]: BSK_SAg_Proliferation: Cell Proliferation Assessment in the BioMAP Diversity Plus: SAg Assay (AID 2283095).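 Note: relative cell number as total protein by SRB absorbance in sub-confluent culture.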 Particulars: primary human HUVEC with PBMC. The gist of the method:
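Relative cell number in the endothelial cell/PBMC co-culture was quantified at 96 h by SRB staining (0.1% SRB, 10% TCA fixation, read at 560 nm). Curves were fitted in both directions relative to DMSO baseline.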

Assay [10] in a line: BSK_SAg_SRB: Viability Assessment in the BioMAP Diversity Plus: SAg Assay (AID 2283096).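 Note: cells read one day after compound addition; hits may be either gain or loss of signal compared with DMSO.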 To be noted: primary human HUVEC with PBMC. The gist of the method:
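SRB absorbance at 560 nm served as the viability read-out. Cells (HUVEC plus peripheral blood mononuclear cells) were TCA-fixed and stained 24 h post-dosing; activity fitted in both directions against DMSO controls.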

The target in assay [11] is human CYP2D6, CYP2D6 (gene 1565) (UniProt P10635). In words: NVS_ADME_hCYP2D6: NovaScreen (NVS) CYP450-related Enzyme Activity (ADME) Assay for human CYP2D6 (AID 2283107; active = hit-call score of the fitted dose curve at least 0.9, where 1 is the maximum). The gist of the method:
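Cell-free assay using recombinant enzyme expressed in insect cells, with fluorescence-intensity readout of enzyme activity 1 hour after chemical dosing. Loss of signal versus acetonitrile negative control indicates inhibition. Primary screen ran in duplicate at 10 uM; actives were retested in concentration series.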

For assay [12], the target named is human CYP19A1, CYP19A1 (gene 1588) (UniProt P11511). In words: NVS_ADME_hCYP19A1: NovaScreen (NVS) CYP450-related Enzyme Activity (ADME) Assay for human CYP19A1 (AID 2283098; active = hit-call score of the fitted dose curve at least 0.9, where 1 is the maximum). The gist of the method: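 Primary testing was in duplicate at a single 10 uM concentration, with actives followed up in concentration-response series. Fluorescence read-out of recombinant enzyme activity at 0.5 h, cell-free. Acetonitrile was the negative-control baseline.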
Sequence of human CYP19A1, CYP19A1 (gene 1588) (P11511 whole entry, looked up): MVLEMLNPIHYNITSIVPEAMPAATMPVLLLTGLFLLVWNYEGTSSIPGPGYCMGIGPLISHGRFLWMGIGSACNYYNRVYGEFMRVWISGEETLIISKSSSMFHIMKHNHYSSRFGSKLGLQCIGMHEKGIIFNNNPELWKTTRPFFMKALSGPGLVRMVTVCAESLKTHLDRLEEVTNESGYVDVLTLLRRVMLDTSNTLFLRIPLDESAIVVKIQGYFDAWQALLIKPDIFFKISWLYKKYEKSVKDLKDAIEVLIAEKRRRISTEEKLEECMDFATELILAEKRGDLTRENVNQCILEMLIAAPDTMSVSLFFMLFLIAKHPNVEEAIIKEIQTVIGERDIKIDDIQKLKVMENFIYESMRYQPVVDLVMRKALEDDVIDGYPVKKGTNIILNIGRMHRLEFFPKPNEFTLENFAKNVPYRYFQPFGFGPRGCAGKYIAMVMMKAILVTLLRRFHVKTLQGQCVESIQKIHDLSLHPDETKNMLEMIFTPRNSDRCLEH

Sequence of E-selectin (Homo sapiens) (P16581 whole entry, looked up): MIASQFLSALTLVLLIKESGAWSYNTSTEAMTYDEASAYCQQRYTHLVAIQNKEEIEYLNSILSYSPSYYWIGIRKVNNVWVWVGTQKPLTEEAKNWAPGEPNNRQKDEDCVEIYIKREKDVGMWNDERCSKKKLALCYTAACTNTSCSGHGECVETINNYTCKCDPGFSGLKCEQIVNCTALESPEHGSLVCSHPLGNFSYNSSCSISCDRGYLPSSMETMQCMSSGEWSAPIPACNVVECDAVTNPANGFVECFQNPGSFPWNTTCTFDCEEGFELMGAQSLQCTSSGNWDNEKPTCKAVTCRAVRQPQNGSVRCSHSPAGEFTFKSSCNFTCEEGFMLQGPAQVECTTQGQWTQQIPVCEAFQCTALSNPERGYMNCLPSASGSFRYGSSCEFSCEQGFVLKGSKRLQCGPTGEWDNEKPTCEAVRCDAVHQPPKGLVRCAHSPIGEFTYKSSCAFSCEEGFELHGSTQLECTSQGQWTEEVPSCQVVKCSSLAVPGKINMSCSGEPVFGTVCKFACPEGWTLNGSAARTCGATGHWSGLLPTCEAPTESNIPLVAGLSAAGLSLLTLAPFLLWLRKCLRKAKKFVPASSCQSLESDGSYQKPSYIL
Sequence of human CYP2D6, CYP2D6 (gene 1565) (P10635 whole entry, looked up): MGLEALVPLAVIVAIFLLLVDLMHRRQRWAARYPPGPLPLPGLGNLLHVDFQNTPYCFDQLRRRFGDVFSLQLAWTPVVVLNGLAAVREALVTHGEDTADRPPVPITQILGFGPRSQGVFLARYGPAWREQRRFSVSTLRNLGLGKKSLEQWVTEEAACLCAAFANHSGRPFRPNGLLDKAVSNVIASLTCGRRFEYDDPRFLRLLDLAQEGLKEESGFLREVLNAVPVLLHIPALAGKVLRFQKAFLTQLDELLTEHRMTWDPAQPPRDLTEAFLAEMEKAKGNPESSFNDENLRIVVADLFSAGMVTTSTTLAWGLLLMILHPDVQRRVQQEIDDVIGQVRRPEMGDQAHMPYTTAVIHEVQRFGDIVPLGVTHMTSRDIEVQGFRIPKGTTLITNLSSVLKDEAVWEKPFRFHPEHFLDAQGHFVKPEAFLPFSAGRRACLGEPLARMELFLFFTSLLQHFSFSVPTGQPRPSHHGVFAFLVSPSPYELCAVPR

Regarding `CN(C)C(=S)SC(=S)N(C)C`, the outcome in assay [1] is “inactive”; in assay [2] it was “inactive”; with CD40, CD40 (gene 958) it was “inactive”; with CD69, CD69 (gene 969), “inactive”; in [4], “inactive”; in assay [5], “inactive”. In addition, the outcome in assay [6], in [8] and in assay [10] was inactive. Moreover, the AC50 in [3] was 19.9 µM (active); with CD38, CD38 (gene 952), 26.7 µM (active); in assay [7] it was 1.25 µM (active); in assay [9], 0.0189 µM (active).

As to `O=C1OC2(c3ccccc31)c1ccc(O)c(Br)c1Oc1c2ccc(O)c1Br`, the AC50 in [1] was 11.1 µM (active); in assay [2], 20 µM (active); in assay [3], 20 µM (active); in the assay with CD38, CD38 (gene 952), 20 µM (active); with CD40, CD40 (gene 958), 28.8 µM (active); with CD69, CD69 (gene 969) it was 20 µM (active). The results for the concentration at half-maximal activity (AC50) in [4], in assay [5] and in assay [9] were 20 µM (active), 26 µM (active) and 8.3 µM (active), respectively. Further, the result in assay [6], in assay [7], in assay [8] and in assay [10] was inactive.

Take `CC(=O)C(C)O` (centres undefined): in [11], the AC50 is 5 µM (active).

Take `CC(=O)Nc1ccc(C(=O)CCl)cc1`: the AC50 is 1.17 µM (active) in [1]; 5.39 µM (active) in assay [2]; 4.35 µM (active) in [3]; 3.84 µM (active) in the assay with CD38, CD38 (gene 952); 4.69 µM (active) with CD40, CD40 (gene 958); 5.33 µM (active) in the assay with CD69, CD69 (gene 969). In addition, the AC50 in [4] was 10.6 µM (active); in assay [5], 5.34 µM (active); in assay [6], 8.55 µM (active); in assay [7], 4.16 µM (active); in assay [8], 4.9 µM (active); in assay [9] it was 0.92 µM (active). Moreover, the concentration at half-maximal activity (AC50) in assay [10] was 6.11 µM (active); in assay [11], 3.64 µM (active).

For `CCCCOC(=O)CCCCCCCC(=O)OCCCC`, the outcome in assay [1] is “inactive”; in assay [2] it was “inactive”; in assay [3] it was “inactive”; with CD38, CD38 (gene 952), “inactive”; with CD40, CD40 (gene 958) it was “inactive”; in assay [4] it was “inactive”. Also, the result in assay [5], in assay [6], in [7], in assay [8], in [9] and in assay [10] was inactive.

On to `c1ccc(CCc2ccccc2)cc1`, for which the outcome in assay [1] was inactive. The AC50 in [2] was 31.1 µM (active); in assay [3] it was 31.8 µM (active); in the assay with CD38, CD38 (gene 952), 30.2 µM (active); with CD40, CD40 (gene 958), 30.9 µM (active); in the assay with CD69, CD69 (gene 969), 30 µM (active); in [4], 31.5 µM (active). In addition, the AC50 in [5] is 31.7 µM (active); in [6] it was 34.1 µM (active); in assay [7], 34.2 µM (active); in [8], 31.6 µM (active); in assay [10], 35.9 µM (active).

Take `O=C(Nc1ccc2c(O)c(N=Nc3ccc(N=Nc4ccc(S(=O)(=O)O)cc4)cc3)c(S(=O)(=O)O)cc2c1)c1ccccc1`: the outcome was “inactive” in assay [1]; “inactive” in assay [2]; “inactive” in assay [3]; “inactive” with CD38, CD38 (gene 952); “inactive” with CD40, CD40 (gene 958); “inactive” with CD69, CD69 (gene 969). Moreover, the outcome in assay [4], in [5], in assay [6], in assay [7], in assay [8] and in [9] was inactive. Moreover, the result in assay [10] was inactive.

Turning to `CC(=O)C1(C)CC2=C(CCCC2(C)C)CC1C` (centres undefined), the result in assay [1] was inactive. Also, the AC50 in assay [2] was 10.1 µM (active); in assay [3], 13 µM (active); with CD38, CD38 (gene 952), 33 µM (active); in the assay with CD40, CD40 (gene 958), 15.2 µM (active); with CD69, CD69 (gene 969) it was 24.5 µM (active); in assay [4] it was 23.6 µM (active). In addition, the AC50 was 15.5 µM (active) in assay [5]; 33.9 µM (active) in assay [6]; 12 µM (active) in assay [7]; 34.4 µM (active) in assay [8]; 9.65 µM (active) in assay [9]; 26.8 µM (active) in [10].

With `CS(C)=O`, the call in [12] was inactive.

With `COc1ccc(OC)c(N=Nc2c(O)ccc3ccccc23)c1`, the outcome is “inactive” in [1]; “inactive” with CD69, CD69 (gene 969); “inactive” in [4]; “inactive” in [5]; “inactive” in assay [6]; “inactive” in [8]. In assay [10], the result was inactive. Besides, the AC50 was 20 µM (active) in assay [2]; 20 µM (active) in assay [3]; 20 µM (active) in the assay with CD38, CD38 (gene 952); 3.97 µM (active) in the assay with CD40, CD40 (gene 958); 2.12 µM (active) in [7]; 2.25 µM (active) in [9].

On to `CC1(C)C2=CCCC(C)(C)[C@]23CC[C@H]1C3`, for which the outcome in assay [1] was “inactive”; in assay [2], “inactive”; in assay [3], “inactive”; with CD38, CD38 (gene 952) it was “inactive”; in the assay with CD40, CD40 (gene 958), “inactive”; in the assay with CD69, CD69 (gene 969), “inactive”. Further, the result in assay [4], in [5], in assay [6], in assay [8] and in assay [10] was inactive. For the same compound, the figures for the concentration at half-maximal activity (AC50) in assay [7] and in [9] were 35.6 µM (active) and 31.6 µM (active), respectively.

For `CN1C(=O)c2ccccc2C1=O`, the compound was called inactive in assay [12].

Broadly, the AC50 is the midpoint of the concentration-response curve, whichever way the signal moves.
